From PubChem
A selection: hits, their analogues and other compounds. The true share with any hit is near 9%.
HTT ATP protect – cytoprotection in Huntington HTT-Q103 PC12 cell model; Potency, µM (highest dose often 56.4 µM), for inactives: cytoprotection (ATP increase), usual class: activators; PC12 HTT-Q103 induced, cytoprotection, ATP luminescence, 40 h; actives 0.14% (n = 230,000); AID 1471; note: % of control where 0% means no effect; nearly all actives have a fitted effect of over 45% in size
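Huntington model: PC12 line, ecdysone-inducible HTTQ103 exon1–GFP, tebufenozide 100 nM. Test articles in a dose series. Endpoint luminescence from cellular ATP.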
ALDH1A1 block – inhibitors of human aldehyde dehydrogenase 1A1; actives 7.3% (n = 220,000); P00352; Potency, µM (top dose mostly 75.3 µM), without a hit: at the highest dose activity, negative = inhibition, usual class: inhibitors; Purified ALDH1A1, NADH fluorescence, propionaldehyde substrate; active = well fitted inhibition curve with a large enough effect, not every such curve was filed as active; inconclusive = small, poorly fitted or top-dose-only effect, or another doubt; inactive = no such curve, though single readings can be large or run the other way;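 note: plate controls were no enzyme wells and a reference inhibitor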
Target sequence (P00352 whole entry, looked up): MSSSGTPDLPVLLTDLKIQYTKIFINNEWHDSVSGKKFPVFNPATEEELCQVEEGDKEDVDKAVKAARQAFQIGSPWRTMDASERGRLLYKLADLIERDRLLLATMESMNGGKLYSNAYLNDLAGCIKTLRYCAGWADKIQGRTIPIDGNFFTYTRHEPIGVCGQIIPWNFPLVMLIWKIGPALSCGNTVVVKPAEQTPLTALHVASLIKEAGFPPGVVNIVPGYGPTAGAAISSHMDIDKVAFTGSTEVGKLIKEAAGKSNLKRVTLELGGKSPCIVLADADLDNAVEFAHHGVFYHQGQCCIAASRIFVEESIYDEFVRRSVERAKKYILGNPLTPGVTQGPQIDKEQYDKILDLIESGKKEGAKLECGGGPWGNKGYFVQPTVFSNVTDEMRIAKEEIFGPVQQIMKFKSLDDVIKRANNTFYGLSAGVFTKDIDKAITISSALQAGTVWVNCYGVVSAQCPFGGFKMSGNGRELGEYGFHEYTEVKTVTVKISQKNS
HPGD block – inhibitors of human 15-hydroxyprostaglandin dehydrogenase (HPGD); purified HPGD, NADH fluorescence kinetic, PGE2 substrate; Potency, µM, for the others: at the top dose activity change, negative = inhibition, hits mostly inhibitors; actives 4.3% (n = 150,000); AID 894; active = well fitted inhibition curve with a large enough effect, not every such curve was filed as active; inconclusive = small, poorly fitted or top-dose-only effect, or another doubt; inactive = no such curve, though single readings can be large or run the other way; note: % is set by controls: 0 for no effect and ±100 for the full control effect
Target sequence (P15428 whole entry, looked up): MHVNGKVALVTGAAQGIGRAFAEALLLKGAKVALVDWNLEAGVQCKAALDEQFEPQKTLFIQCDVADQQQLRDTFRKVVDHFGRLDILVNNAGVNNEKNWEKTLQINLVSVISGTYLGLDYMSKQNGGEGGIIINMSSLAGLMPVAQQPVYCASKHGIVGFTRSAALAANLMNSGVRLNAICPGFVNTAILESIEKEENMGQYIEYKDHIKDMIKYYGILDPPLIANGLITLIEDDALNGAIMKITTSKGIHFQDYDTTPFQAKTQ
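20 nM HPGD preincubated 15 min at room temperature with compound in 50 mM Tris-HCl pH 8, 0.01% Tween 20. Started with 1 mM NAD+ and 30 uM prostaglandin E2; NADH fluorescence (360/450 nm) read 5 times over 30-s intervals, last minus first.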
KinaseGlo FLuc – blocks Kinase-Glo luciferase, a counter-screen artifact; Kinase-Glo luciferase, ATP luminescence, 8 min; Q27757; Potency, µM (top dose mostly 38.3 µM), inactives show top-dose activity change, negative = inhibition, most hits filed as inhibitors; AID 1379; actives 0.28% (n = 200,000); note: % is set by controls: 0 for no effect and ±100 for the full control effect; nearly all actives have a fitted effect of over 60% in size
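Kinase-Glo luciferase light output from ATP and luciferin was measured with 10 uM ATP, within the enzyme's linear range. Buffer: 50 mM imidazole pH 7.2, 50 mM KCl, 7 mM MgCl2, 0.01% Tween 20, 0.05% BSA; luminescence read after 8 min at ambient temperature.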
LMNA splice mod – modulators of lamin A splicing | HeLa LMNA splicing GFP/RFP minigene ratio, 48 h | Potency, µM (series often up to 46.1 µM), inactives show top-dose ratio change, negative = inhibition, usual class: inhibitors | actives 0.01% (n = 200,000); active = well fitted inhibition curve with a large enough effect in the signal ratio, with a control signal flat, not every such curve was filed as active; inconclusive = small, poorly fitted or top-dose-only effect, or effect the other way, or a change in a side signal; the % refers to the signal ratio; note: % is set by controls: 0 for no effect and ±100 for the full control effect
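Read-out is the ratio of GFP to DsRed2 object intensity, acquired by 488 nm laser-scanning cytometry on HeLa lamin A-EGFP minigene reporter cells. Compound incubation 48 hrs at 37 °C in Opti-MEM with 2% FBS; DMSO 0.5% final.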
HttQ103 aggreg – mutant huntingtin aggregation inhibition | actives 1.1% (n = 220,000) | PC12 HttQ103-GFP aggregates, Acumen cytometry, 40 h | Potency, µM (highest dose often 46.1 µM), for the others: at the highest dose activity change, negative = inhibition, actives largely listed as inhibitors; note: % is set by controls: 0 for no effect and ±100 for the full control effect; nearly all actives have a fitted effect of over 60% in size
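Quantitative HTS on tebufenozide-induced (100 nM) PC12 cells stably expressing polyQ103 Huntingtin exon 1–GFP. Reduction of bright GFP aggregates, detected by laser scanning cytometry after lysis, identified actives across the titration.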
An asterisk follows results filed as active; ? = inconclusive; . = no result given; [ ] = remark or other dose. Unless noted, calls come from the whole dose curve; as a rule, active = well fitted curve in the direction sought with a large enough effect; inconclusive = small, poorly fitted or top-dose-only effect, or another doubt; inactive = no such curve, though single readings can be large; an effect the other way counts as inactive or inconclusive. Potency is the fitted concentration of half-maximal effect.

SMILES | HTT ATP protect | ALDH1A1 block | HPGD block | KinaseGlo FLuc | LMNA splice mod | HttQ103 aggreg
O=C(NCC1CCCO1)c1sc2cc(Cl)ccc2c1Cl (configuration not stated) | -6%[10 µM] | ? | 14µM* | -1% | ? | 4%
COC(=O)N/N=C/c1sc(N2CCCCC2)nc1-c1cccs1 | . | 25µM* | . | -2% | . | ?
O=[N+]([O-])c1cccc(NC(=S)NCCc2ccccc2)c1 | -17%[1.9 µM] | -1% | 7.9µM* | 3% | ? | 4%
Cc1sc(NC(=S)Nc2ccc(F)cc2)c(C(N)=O)c1C | 6%[10 µM] | 10µM* | . | 3% | 11%[46 µM] | -1%[9.22 µM]
N#CCCN(Cc1cccnc1)C(=O)c1sc2cc(F)ccc2c1Cl | 1%[10 µM] | -3% | 7.1µM* | -2% | ? | -8%
CN(CC(=O)NC1CCCCCCC1)S(=O)(=O)c1cccc2cccnc12 | 6% | -14% | 1% | 2% | 0% | -8%
Cc1ccc(CC(=O)OCC(=O)NC2CCCC(C)C2C)cc1C (configuration not stated) | 2% | -9% | -7% | 2% | 9%[0.0737 µM] | -6%
O=[N+]([O-])c1ccc(-c2csc(Nc3ccccc3)[n+]2Cc2ccccc2)cc1 | -45%[1.9 µM] | 32µM* | -21% | -7% | ? | 3%
COc1ccc(CSC(=N)N)cc1[N+](=O)[O-] | 8%[10 µM] | 28µM* | -1% | -2% | ? | ?
O=C(NC(=S)Nc1nc2c(s1)CCCC2)c1ccc(C(=O)c2ccccc2)cc1 | . | 3.5µM* | -23% | -1% | ? | -3%
CC(C)OC(=O)CC1C(=O)NCCN1C(=S)NC(=O)c1ccccc1Cl (configuration not stated) | 8% | -4% | . | -1% | -3%[46 µM] | -6%[9.22 µM]
Nc1c(C(=O)C2CC2)sc2nc(-c3ccccc3)cc(C(F)(F)F)c12 | 7%[10 µM] | ? | 28µM* | -2% | -5% | -29%
O=C(NCc1cccnc1)c1ccc(Cl)cc1[N+](=O)[O-] | 0%[10 µM] | 5% | -3% | 0% | -5% | ?
CNC(=O)/C(C#N)=C/c1c(N(Cc2ccccc2)Cc2ccccc2)nc2c(C)cccn2c1=O | -10%[10 µM] | -104% | -16% | 2% | ? | ?
CCN1CCN(CC(=O)c2cc(Cl)ccc2Cl)CC1 | -16% | 14µM* | . | -5% | ? | 2%
O=C(COc1ccc(Cl)cc1Cl)NC(=S)Nc1ccc(CN2CCOCC2)cc1 | 11%[10 µM] | ? | . | . | ? | 9%[9.22 µM]
CCOC(=O)CNC(=O)CSc1nc(-c2cccc(C)c2)ns1 | -67% | 20µM* | . | -3% | 9%[46 µM] | 4%
Cc1cccc(OCCC(=O)Nc2ccc(F)c(Cl)c2)c1 | -34%[10 µM] | -2% | -16% | 0% | -9% | -3%
CCN(C(=O)CCCC(=O)N(CC)c1ccccc1)c1ccccc1 | . | 4% | -8% | 13% | ? | -4%
CCOc1cc(C2NC(=S)NC(C)=C2C(=O)Nc2ccccc2)ccc1O (configuration not stated) | 9%[10 µM] | . | . | . | . | -36%[9.22 µM]
CCN1CCCC1CN(Cc1cc2cc(C)ccc2[nH]c1=O)C(=O)Nc1ccccc1OC (configuration not stated) | 3% | ? | ? | -8% | -5% | 15%
COc1ccccc1/C=C\C=N\n1c(C2CCCCC2)n[nH]c1=S | -49%[10 µM] | ? | 14µM* | 2% | -2%[0.0737 µM] | ?
COc1ccc2sc(N3C(=O)C4CC=C(C)CC4C3=O)nc2c1 (configuration not stated) | 20%[10 µM] | 13µM* | -13% | 2% | -9% | -21%
Cc1cc(/C=N\NC(=O)COc2cccc3cccnc23)c(C)n1-c1ccc(Br)cc1 | -5%[10 µM] | ? | -3% | 1% | ? | 4%
CCCNC(=O)C1CCN(c2ccc(S(=O)(=O)N3CCOCC3)cc2Cl)CC1 | -6%[10 µM] | 6% | 16µM* | 1% | ? | -7%
SMILES | HTT ATP protect | ALDH1A1 block | HPGD block | KinaseGlo FLuc | LMNA splice mod | HttQ103 aggreg
COc1ccc(OCc2nnc(SCc3ccc(C(=O)O)cc3)o2)cc1 | -19%[10 µM] | 13% | . | -6% | . | 4%[9.22 µM]
N#CCCCSc1nnnn1-c1cccc(Cl)c1 | 22% | -7% | -16% | 2% | 5% | -16%
Cc1noc(/C=C/c2nn(C)cc2Cl)c1[N+](=O)[O-] | -40%[10 µM] | 8.9µM* | . | . | . | -3%[9.22 µM]
CC(=O)Nc1ccc(S(=O)(=O)NCC2CCC(C(=O)N3CCN(c4ccccn4)CC3)CC2)cc1 (configuration not stated) | -9% | -2% | -22% | -4% | 14% | 0%
COc1ccccc1-n1c(SCC(=O)Nc2ccc3c(c2)OCO3)nc2c(c1=O)SCC2 | 19%[10 µM] | 20µM* | -18% | 2% | -2% | 7%
CC(NS(=O)(=O)c1ccccc1)C(=O)NCc1ccco1 (configuration not stated) | -31% | 24µM* | ? | -3% | 15% | -7%
O=C1CCC2S/C(=C/Nc3ccc(C(F)(F)F)cc3)C(=O)N12 (configuration not stated) | -69% | 13µM* | . | -3% | 7%[46 µM] | 1%
Oc1c(C(c2ccccn2)N2CCC(Cc3ccccc3)CC2)cc(Cl)c2cccnc12 (configuration not stated) | -104% | 5.6µM* | . | 0% | . | ?
CC(C)Oc1cccc(C(=O)NC(=S)Nc2ccccc2)c1 | . | 10µM* | -20% | 1% | ? | 11%
CN(C)c1ccc(/C=C/c2cc[n+]([O-])cc2)cc1 | -13% | 0% | -14% | -2% | 11% | 7%
O=C(CN1C(=O)S/C(=C\C=C\c2ccccc2)C1=O)Nc1ccccc1C(=O)O | -2%[10 µM] | . | . | . | . | -8%[9.22 µM]
O=C(NC(=S)NCCC1=CCCCC1)c1cccnc1 | 1%[10 µM] | 14µM* | . | 0% | -5%[46 µM] | 12%[9.22 µM]
C=CCOc1c(CNc2nccs2)cccc1OCC | 0% | 2.5µM* | -16% | 1% | -6% | 8%
Cc1[nH]nc2c1C1(C(=O)N(Cc3ccc(Cl)cc3)c3ccccc31)C(C#N)=C(N)O2 (configuration not stated) | 16%[10 µM] | ? | -10% | 1% | -2% | 12%
COc1ccc2nc(SCC(=O)NN)cc(C)c2c1 | -18% | 13µM* | -19% | -3% | -21% | 2%
COc1ccc(NC(=S)N/C(=N/CS(=O)(=O)c2ccccc2)c2ccccc2)cc1 | -2%[10 µM] | 1% | -4% | 1% | -2% | 18%
OC1(CNCc2ccccc2)C2CC3CC(C2)CC1C3 (configuration not stated) | -8%[10 µM] | 6% | . | . | . | 13%[9.22 µM]
Cn1c(=O)c2c(nc(Cc3ccccc3)n2CC(=O)O)n(C)c1=O | 9%[10 µM] | 6%[13.5 µM] | -5% | -1%[7.66 µM] | . | .
COc1ccc(-n2c(Cc3cccn3C)nnc2SCC(=O)Nc2ccc(F)cc2F)cc1 | -4% | 10µM* | -12% | 3% | -2% | 29%
COCCn1c(SCC(=O)c2ccc3c(c2)OCCO3)nnc1-c1ccoc1C | -24%[10 µM] | 20µM* | -23% | -4% | ? | ?
COc1ccccc1CNC(=O)[C@@H]1CCCN1S(=O)(=O)c1ccc(C)cc1 | -33% | 1% | . | 0% | 3%[46 µM] | -10%
CCCCN(CCCC)S(=O)(=O)c1ccc(NC(=O)c2cccs2)cc1 | 9%[10 µM] | -7% | -11% | 17% | ? | 13µM*
